# Test results reported in PubChem BioAssay (NCI).
# The panel holds about 83,000 compounds, 20% with a hit somewhere; the sample as a whole holds those more often.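 Compound tested at a single concentration for 48 hours in 96-well plates; a percent growth value below 10 was scored as active.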 A number with no mark means an inactive call. The source made the active and inactive calls.
# How the values were obtained:
# Assay in all cases: NCI-60 one-dose screen, 48 h (100 = growth as untreated, 0 = no growth, -100 = all killed)
# Settings in all cases: 10 µM unless noted
# NCI-H23 lung = test system: NCI-H23 lung
# NCI-H226 lung = test system: NCI-H226 lung
# NCI-H322M lung = test system: NCI-H322M lung
# HOP-62 NSCLC = test system: HOP-62 NSCLC
# NCI-H460 lung = test system: NCI-H460 lung
# HOP-92 NSCLC = test system: HOP-92 NSCLC
# NCI-H522 lung = test system: NCI-H522 lung
# A549/ATCC NSCLC = test system: A549/ATCC NSCLC
# 786-0 renal = test system: 786-0 renal
# COLO 205 colon = test system: COLO 205 colon
# DU-145 prostate = test system: DU-145 prostate
# K-562 leukemia = test system: K-562 leukemia
# MALME-3M melanoma = test system: MALME-3M melanoma
# MDA-MB-231 breast = test system: MDA-MB-231 breast
# RXF 393 renal = test system: RXF 393 renal
# SF-268 CNS = test system: SF-268 CNS
# SF-295 CNS = test system: SF-295 CNS
# SF-539 CNS = test system: SF-539 CNS
# UACC-257 melanoma = test system: UACC-257 melanoma
# M14 melanoma = test system: M14 melanoma
Structure (SMILES),growth (NCI-H23 lung),growth (NCI-H226 lung),growth (NCI-H322M lung),growth (HOP-62 NSCLC),growth (NCI-H460 lung),growth (HOP-92 NSCLC),growth (NCI-H522 lung),growth (A549/ATCC NSCLC) [%],growth (786-0 renal),growth (COLO 205 colon),growth (DU-145 prostate),growth (K-562 leukemia),growth (MALME-3M melanoma),growth (MDA-MB-231 breast),growth (RXF 393 renal),growth (SF-268 CNS) [%],growth (SF-295 CNS),growth (SF-539 CNS),growth (UACC-257 melanoma),growth (M14 melanoma)
O=C(CN1CCOCC1)Nc1nc(-c2cc3ccccc3oc2=O)cs1,111%,88.2%,100%,96.9%,103%,90.7%,98.7%,105,103%,120%,106%,96.3%,102%,93.6%,109%,90.1,101%,97.6%,106%,101%
COc1c(B(O)O)cccc1-c1nc2c(F)cc3[nH]ncc3c2c2c1CCCC2,-11.1% (active),9.55% (active),7.84% (active),9.83% (active),4.81% (active),14.4%,1.23% (active),12.2,0.342% (active),-20.2% (active),7.77% (active),11.3%,-15.1% (active),12.4%,-45% (active),12.3,7.58% (active),-28.3% (active),20.3%,11.3%
NS(=O)(=O)c1ccccc1NC(=O)Nc1nc2ccccc2s1,90.8%,91.5%,98%,96.1%,103%,99.1%,91.9%,101,98%,109%,106%,97.5%,91.9%,97%,98.4%,98.1,94.6%,95.8%,102%,93.5%
O=C(CSc1nc2sc3c(c2c(=O)n1-c1ccccc1)CCCCC3)N/N=C/c1cccc([N+](=O)[O-])c1,54.4%,94.4%,79%,53%,19.6%,73.2%,53.5%,27.8,80.7%,89.1%,16.5%,56.3%,74.6%,51.1%,61.5%,44.3,76.3%,0.0053% (active),66.1%,71.1%
C=C1C(=O)O[C@H]2[C@H]1CC/C(Cn1cc(-c3ccccc3)nn1)=C\CC[C@@]1(C)O[C@@H]21,-23.6% (active),-25.8% (active),89.2%,79.3%,51.8%,-69.9% (active),-62% (active),33.8,-78% (active),-65.3% (active),-61.8% (active),-3.88% (active),-46.2% (active),-13% (active),-74.1% (active),61.2,75%,-34.2% (active),-46.5% (active),-59% (active)
C=C1CC[C@@H]2[C@](C)(COC(C)=O)[C@H](OC(C)=O)CC[C@@]2(C)[C@@H]1CC(Nc1ccc(S(=O)(=O)Nc2ncccn2)cc1)C1=CCOC1=O (stereo not given in full),29.6%,-16.6% (active),50.9%,126%,18.1%,56.3%,-67.7% (active),44.7,-10.1% (active),-12.1% (active),14.9%,4.6% (active),-4.93% (active),-1.01% (active),-70% (active),18.3,68%,-69% (active),16.6%,4.76% (active)
CCOc1nc(-c2ccccc2)cc2c(O)c(C(=O)N/N=C/c3ccccc3)[nH]c(=O)c12,111%,106%,128%,115%,114%,107%,74.4%,114,112%,111%,115%,48.2%,136%,117%,119%,106,134%,112%,101%,118%
COc1ccccc1N1CCCCC1,102%,104%,108%,90.4%,109%,104%,93.8%,101,95.8%,113%,110%,93.5%,94.6%,99.9%,133%,108,98.9%,94.3%,108%,101%
CCOC(=O)c1cc2c(n1C)-c1nc(NC(C)=O)sc1CCC2,76.1%,69.1%,76.2%,74.6%,95.5%,48.4%,60.9%,64.8,84.6%,96.4%,94.3%,96.6%,108%,55.1%,83.1%,77.4,84.1%,83.2%,67.8%,89.1%
O=C(/C=C/c1cccc(Cl)c1)c1ccc(Nc2nc(Nc3ccc(F)cc3)nc(Nc3ccc(Cl)cc3)n2)cc1,97.9%,118%,96.6%,91.9%,143%,72.9%,102%,87.1,99.1%,108%,162%,79.7%,108%,110%,-9.73% (active),163,61.9%,142%,100%,94.9%
CCN1CCN(C(=O)[C@]23CCC(C)(C)C[C@@H]2C2=CC[C@@H]4[C@@]5(C)CCC(=O)C(C)(C)[C@@H]5CC[C@@]4(C)[C@]2(C)CC3)CC1,64.9%,71%,81.2%,78.8%,25.5%,44.9%,44.7%,46.1,50.5%,44.2%,76.6%,21.1%,40.5%,56.5%,61%,41.5,76.3%,48.9%,32.8%,57.1%
COc1ccccc1NC(=O)N=Nc1c(O)[nH]c2ccccc12,89.8%,86.5%,81.2%,98.8%,104%,80.3%,83.2%,95.7,90.4%,85.2%,102%,91.2%,95.8%,82.7%,100%,99.1,94.1%,98.3%,89%,95.1%
CC(C)(C)[Si](C)(C)OC1[C@@H](CNC(=O)NC(=O)NC(N)=O)O[C@@H](n2cnc3c(NC(=O)Nc4ccccc4)ncnc32)[C@H]1O[Si](C)(C)C(C)(C)C (stereo not given in full),75.4%,69.4%,87.1%,71%,27.4%,92%,43.3%,44.1,90.9%,54.3%,58.9%,66.3%,79%,83.7%,71.6%,66.4,73.1%,95.4%,94%,68%
O=c1c2cccc3c(N4CCCC4)ccc(c32)c2nc3ccccc3n12,68.2%,55.3%,95.1%,66.1%,16.1%,40.7%,71.2%,35.6,88.3%,63.6%,78.1%,76%,70.4%,77.1%,103%,92,59.8%,91.3%,91.8%,91.5%
O=S(=O)(Nc1cc(F)cc(Cl)c1)c1ccc(-c2cnc(C3CC3)o2)cc1,44%,43%,44.5%,40.5%,20.7%,26.7%,1.55% (active),47.3,30.7%,24.3%,35.6%,17.1%,52.1%,42.7%,14.8%,59.5,22.4%,5.3% (active),62.9%,25.2%
C=C(C)[C@@H]1CC[C@]2(C(=O)N3CCOCC3)CC[C@]3(C)[C@H](CC[C@@H]4[C@@]5(C)C/C(=C/c6ccncc6)C(=O)C(C)(C)[C@@H]5CC[C@]43C)[C@@H]12,61.7%,42.9%,86.8%,80.8%,49.7%,39.5%,50.3%,42.4,76.4%,51.5%,77.9%,38.6%,77.5%,78.6%,52.3%,66.3,85.9%,78.5%,53.7%,75%
